High-throughput results from PubChem.
DRD3 agonist: agonists of human D3 dopamine receptor; max activation, %; 410,000 tested, 0.58% active; D3R DiscoveRx beta-arrestin cells, luminescence, 90 min; P35462; in the data active = max activation above about 30%; also: 0% is about no effect
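Cells at 1500/well, incubated overnight, then treated with pinned compounds (dopamine as control) for 90 min at 37 degrees C. DiscoveRx reagent added for 30 - 60 minutes at room temperature; luminescence read.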
RGS4 inhibitor: inhibitors of human regulator of G protein signaling 4. 390,000 tested, 0.039% active. AID 504845. P49798. Potency, µM (titrated, usually from 114 µM), inactives show at the top dose activity change, negative = inhibition, hits mostly inhibitors. Transcreener GDP fluorescence polarization, RGS4-accelerated GTP hydrolysis; active = well fitted inhibition curve with a large enough effect; inconclusive = small, poorly fitted or top-dose-only effect; inactive = no such curve, though single readings can be large or run the other way; also: potency is read from the fitted curve at half-maximal effect; % is scaled to controls: 0 for no effect and ±100 for the full control effect; nearly all actives have a fitted effect of over 75% in size
Target sequence (P49798 whole entry, looked up): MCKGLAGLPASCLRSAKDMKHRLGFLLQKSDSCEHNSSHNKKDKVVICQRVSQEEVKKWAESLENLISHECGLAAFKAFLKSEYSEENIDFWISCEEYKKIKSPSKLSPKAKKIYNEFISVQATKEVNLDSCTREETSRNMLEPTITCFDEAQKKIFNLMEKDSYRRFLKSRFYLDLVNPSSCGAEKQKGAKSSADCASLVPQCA
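MLSMR compounds (23 nl, pin-transferred) preincubated 10 min at room temperature with a 500nM (2x) first reagent, then RGS4 at 900nM (2x) plus Transcreener GDP mix added; fluorescence polarization (620/688 nm) read before and after 90 min at 30 °C.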
DRD3 antagonist: blocks the human D3 dopamine receptor; P35462; D3R cells, DiscoveRx beta-arrestin luminescence, antagonist mode; stronger effect = lower value; max response, negative = inhibition, %; AID 652054; 360,000 tested, 2.5% active; in the data active = max response below about -50%; inconclusive = no clear call, values can overlap the other calls; also: % is scaled to controls: 0 for no effect and ±100 for the full control effect
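Cells plated overnight at 1500 cells/well, then exposed to library compounds with dopamine controls for 90 minutes at 37 degrees C. DiscoveRx reagent added for 30–60 minutes at room temperature; luminescence read, quantitative HTS format.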
pAkt inh: blocks phosphorylation of Akt; Neuro2A IGF-stimulated pAkt S473 HTRF, 20 min; stronger effect = lower value; activity change, % for hits at 50 µM; 360,000 tested, 0.32% active; AID 651550; in the data active = activity change below about -80%; inconclusive = mostly about -51% to -80%; also: % is scaled to controls: 0 for no effect and ±100 for the full control effect
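Neuro2A cells (4,500/well, DMEM with 0.5% FBS) were treated with compound at a single 50 µM final concentration, stimulated with 6 nM IGF for 20 min at 37 °C, and lysed. Phospho-Akt Ser473 was read by HTRF as 665/615 ratio ×10^4.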
PI4K2A inh: inhibitors of human PI4K2A; Q9BTU6; purified PI4K2A, ADP-Glo luminescence, 1 h; stronger effect = lower value; activity change, negative = inhibition, % at 76.9 µM; 420,000 tested, 0.13% active; in the data active = activity change below about -50%; inconclusive = mostly about -30% to -49%;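 also: -100% = wells without enzyme as full effect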
Target sequence (Q9BTU6 whole entry, looked up): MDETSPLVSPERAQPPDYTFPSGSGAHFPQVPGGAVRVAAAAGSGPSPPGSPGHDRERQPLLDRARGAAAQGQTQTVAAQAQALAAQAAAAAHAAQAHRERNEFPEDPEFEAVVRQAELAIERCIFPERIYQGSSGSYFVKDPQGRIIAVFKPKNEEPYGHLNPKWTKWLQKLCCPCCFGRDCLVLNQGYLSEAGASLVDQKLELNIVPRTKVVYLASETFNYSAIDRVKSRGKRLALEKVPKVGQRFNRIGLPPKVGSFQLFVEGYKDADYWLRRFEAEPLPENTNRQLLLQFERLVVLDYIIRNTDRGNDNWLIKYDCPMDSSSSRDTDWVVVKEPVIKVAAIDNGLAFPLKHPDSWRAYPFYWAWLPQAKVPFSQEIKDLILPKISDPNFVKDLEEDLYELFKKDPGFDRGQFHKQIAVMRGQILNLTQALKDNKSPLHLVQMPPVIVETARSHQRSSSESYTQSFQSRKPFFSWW
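Compounds are screened against recombinant PI4K2A using PI as substrate and ATP, the latter dispensed at 300 microM. Reactions run one hour at ambient temperature before ADP-Glo detection; full inhibition defined by wells lacking enzyme.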
LDHA block: blocks human lactate dehydrogenase A; P00338; purified LDHA, NADH/diaphorase-resazurin fluorescence; stronger effect = lower value; activity change, % (values are at about 110 or 230 µM); 480,000 tested, 0.15% active; in the data active = activity change below about -30%; inconclusive = mostly about -25% to -30%;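 also: plate controls were DMSO wells for no effect and wells without enzyme for full effect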
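Enzyme activity of human lactate dehydrogenase 5 (2 nM; 0.06 mM NADH, 0.2 mM pyruvate, 5 min, RT) is measured via a resazurin/diaphorase fluorescence readout of residual NADH.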
* = called active by the depositor; i = inactive; ? = inconclusive; . = no result shown; [ ] = another dose, or the depositor's remark. In the library only some 2.8% were active in any assay of this set; here they are far more common.

SMILES	DRD3 agonist	RGS4 inhibitor	DRD3 antagonist	pAkt inh	PI4K2A inh	LDHA block
CC(C)CCC(C)NC(=S)Nc1ccc(Cl)cc1 (centres undefined)	.	.	.	.	.	9
CCN(CC)CCCNC(=O)c1ccc2c3n(nc2c1)-c1ccc(Cl)cc1CO3	-66	11%	-116*	i	0	-3
Cc1cc(C)c(C)c(OCCNCc2ccccc2)c1	-12	-1%	-77*	i	3	-19
CC(C)(C)N=C1NN=C(c2c[nH]c3ccccc23)CS1	.	.	.	.	.	-6
CCN(CC)c1ccc2nc3ccccc3[n+](CC)c2c1	-24	-97%[56.9 µM]	-65*	i	-55*	19
O=C(COC(=O)CCc1c[nH]c2ccccc12)NC(c1ccccc1)c1ccccc1	39*	-12%	5	i	-7	-5
COCCN1C(=O)C(=O)/C(=C(/O)c2cccc(S(=O)(=O)N(C)C)c2)C12C(=O)N(C)c1ccccc12 (centres undefined)	5	-15%	-23	-108%*	25	-4
COC(=O)CN1CCCC1Cc1ccc(OC)cc1 (centres undefined)	.	.	.	.	.	-10
CC(=O)c1cccc(NC(=O)CC2SC(c3cc4ccccc4oc3=O)=NC2=O)c1 (centres undefined)	.	.	.	.	.	5
CCc1nc(-c2ccc(OC)c(OC)c2)cc2cc(OC)c(OC)cc12	36*	6%	53	i	-5	-3
CCCc1[nH]nc2c1C(Cc1ccccc1)C(C#N)=C(N)O2 (centres undefined)	-8	35%	-25	-106%*	-3	-6
CCCCC(=O)N1CCC(c2nc3ccccc3o2)CC1	.	.	.	.	.	0
CCCC(C)NC(=O)c1cc(C)nc2ccccc12 (centres undefined)	.	.	.	.	.	1
COc1cccc(NC(=O)CSc2nnc(-c3cccs3)n2C)c1	-8	6%	9	-107%*	5	-6
CN1c2ccccc2C(O)=C(C(=S)Nc2ccccc2)S1(=O)=O	-1	10%	-86*	i	1	4
CC(=O)NC(C)c1cc(Cl)c2cccnc2c1O (centres undefined)	.	-3%	.	.	-6	13
O=C(CCCc1ccccc1)NCCCN1CCOCC1	-5	2%	5	i	4	-5
COc1ccccc1CNC(=O)c1cccc(S(=O)(=O)N2CCN(c3ccc(F)cc3)CC2)c1	5	7%	2	i	-1	2
Cc1c(N/N=C(\C#N)C(=O)c2ccccc2)c(=O)n(-c2ccccc2)n1C	-20	-16%	-68*	i	2	3
COc1ccc(C2=NOC(C)(c3nnc(-c4ccncc4)o3)C2)cc1 (centres undefined)	23	22%	0	i	-60*	-7
O=C(Nc1ccc(S(=O)(=O)Nc2nccs2)cc1)c1cccc(N2C(=O)c3ccccc3C2=O)c1	0	-34%	12	i	0	-3
O=C(Oc1c(CN2CCOCC2)cc(Cl)c2cccnc12)c1ccccc1Cl	-18	-5%	-65*	i	-30	18
Nc1ncc(-c2ccc(F)cc2)nc1N1CCN(CCO)CC1	-14	.	-21	i	2	-7
CCCN(CCC)C(=O)Cc1c(C)[nH]c2ccc(C)cc12	.	.	.	.	.	3
COC(=O)N/N=C/c1cc(N=Nc2ccccc2)ccc1O	-27	-16%	-63*	i	-3	-6
SMILES	DRD3 agonist	RGS4 inhibitor	DRD3 antagonist	pAkt inh	PI4K2A inh	LDHA block
CCCn1nc(C(=O)Nc2ccc(C)cn2)c2ccccc2c1=O	.	.	.	.	.	2
S=c1[nH]nc(-c2n[nH]c3c2CCC3)n1/N=C/C=C/c1ccccc1	-6	-25%	-115*	i	-5	-11
Clc1ccc(COc2ccccn2)cc1Cl	2	24%	-29	-123%*	12	-1
O=C(Nc1ccccc1)c1c[nH]c2ccc(F)cc2c1=O	.	.	.	.	.	-9
CCOC(=O)CN(CC(=O)NC(=O)NC)CC(C)C	.	.	.	.	.	-10
COCCNC(=O)Cn1cc(S(=O)(=O)Cc2ccc(C)cc2)c2ccccc21	.	.	.	.	.	4
CCC(C)C(=O)Nc1c2c(nc3c1CCC3)CCCC2 (centres undefined)	-3	12%	-12	-101%*	-12	-7
C=CC[N+](C)(C)CC(=O)c1ccccc1	.	.	.	.	.	-5
Cc1[nH]c2ccccc2c1CN1CCN(c2ccccn2)CC1	-27	-11%	-67*	i	5	-3
CC(C)C1NC2(C(=O)c3ccccc3C2=O)C2C(=O)N(c3ccc(F)cc3)C(=O)C12 (centres undefined)	-1	-11%	-22	-120%*	-22	1
Cc1ccccc1S(=O)(=O)Cc1ccc(C(=O)NCCN2CCN(Cc3ccccc3)CC2)o1	-5	-13%	-51*	i	2	-4
Cc1c(Br)cccc1NC(=O)C1(C)CCN1Cc1ccc(OC(C)C)cc1 (centres undefined)	11	.	6	i	-3	-4
O=C(C1CCN(CCCc2ccccc2)CC1)N(CCc1ccccc1)Cc1ccccc1	-13	7%	?	i	0	-15
O=C(NCc1ccncc1)/C(=N/O)c1ccccc1	9	?	-53*	i	2	0
CC(C)(C)c1ccc(-n2nc(C#N)c(Cl)cc2=O)cc1	-9	-19%	-95*	i	52	-5
CCC(CO)Oc1cc(NCc2ccccc2O)c2ncn(C(C)C)c2c1 (centres undefined)	50*	-5%	183	i	-4	12
Cc1ccc(C)c(C(=O)COC(=O)c2cc(C)nc3ccccc23)c1	.	.	.	.	.	11
CCNC(=O)NC(=O)C(C)OC(=O)c1cc(C)nc2ccccc12 (centres undefined)	.	.	.	.	.	13
Cn1c(=O)[nH]c(=O)c2c1nc(Br)n2CCSc1nc2ccccc2o1	-6	-12%	-70*	.	-1	0
CCOCCCNC(=O)c1ccc(CN2CCc3ccccc3C2)cc1	-2	.	-92*	i	0	1
COc1cc(C(=O)Nc2nc(C)c(C(=O)N(C)C)s2)cc(OC)c1OC	.	.	.	.	.	-1
O=C(Nc1cn[nH]c1)c1cc[n+]([O-])cc1	.	.	.	.	.	13
N#C/C(=C/c1ccccc1)C(=O)OCC(=O)N1CCc2ccccc2C1	.	.	.	.	.	-2
